This note sets out measurements from the supplement of paper PMC13380429.

Assay [1] relates to Vero E6 infected with SARS-CoV-2. Briefly: morphology score (similarity to uninfected cells); higher = more like uninfected cells. As to conditions: 24 h.
Assay [2] shares this test system. In words: SARS-CoV-2 infection rate relative to infected DMSO; higher = more infection, active = 60 or less. As to conditions: 24 h.

In turn, `COc1cccc2c1C(=O)c1c(O)c3c(c(O)c1C2=O)C[C@@](O)(C(C)=O)C[C@@H]3O[C@H]1C[C@H](N)[C@H](O)[C@H](C)O1` [daunorubicin] (10 µM) gave a morphology score in assay [1] of -0.0163. For the same molecule, the SARS-CoV-2 infection rate in assay [2] is 106% (inactive).

`COc1cc(OC)cc(N(CCNC(C)C)c2ccc3ncc(-c4cnn(C)c4)nc3c2)c1` [erdafitinib] (0.833333 µM) had a morphology score in assay [1] of 0.151. Also, the SARS-CoV-2 infection rate in assay [2] is 108% (inactive).

For the molecule `O=C(Cc1cccc(OC(F)(F)F)c1)Nc1ccc(CCCCc2nnc(NC(=O)Cc3ccccn3)s2)nn1` (10 µM), the morphology score in assay [1] is -0.0099. Besides, the SARS-CoV-2 infection rate in assay [2] is 104% (inactive).

In turn, `Cn1ncc(Cl)c1-c1cc(C(=O)N[C@H](CN)Cc2cccc(F)c2)sc1Cl` (10 µM) gave a morphology score in assay [1] of 0.197. Moreover, in assay [2], the SARS-CoV-2 infection rate was 107% (inactive).

`CC[C@@H](C)Nc1cc(C(=O)N[C@H]2C[C@H]3CC[C@@H](C2)N3c2ccc(C(=O)C3CC3)cn2)c(C)cc1C(N)=O` (10 µM) showed a morphology score in assay [1] of 0.188. The SARS-CoV-2 infection rate in assay [2] is 98.5% (inactive).

As for `CC(C)NC(=O)c1ccc(C#Cc2ccncc2)cn1` (10 µM), the morphology score in assay [1] came to 0.0135. Further, the SARS-CoV-2 infection rate in assay [2] was 102% (inactive).

For the molecule `NC(=O)c1nc(F)cnc1O` [Favipiravir] (10 µM), the morphology score in assay [1] is 0.0924. Moreover, the SARS-CoV-2 infection rate in assay [2] was 108% (inactive).

In assay [1], `CCCn1c(=O)[nH]c2nc(-c3ccc(S(=O)(=O)O)cc3)[nH]c2c1=O` (10 µM) registered a morphology score of 0.179. Besides, in assay [2], the SARS-CoV-2 infection rate is 105% (inactive).

With `NC[C@H]1O[C@H](O[C@H]2[C@H](O)[C@@H](O[C@H]3O[C@H](CO)[C@@H](O)[C@H](N)[C@H]3O)[C@H](N)C[C@@H]2N)[C@H](N)[C@@H](O)[C@@H]1O` [bekanamycin] (10 µM), the morphology score in assay [1] is 0.0989. Besides, in assay [2], the SARS-CoV-2 infection rate is 103% (inactive).

In assay [1], `NC(=O)c1ccccc1O` [salicylamide] (10 µM) gave a morphology score of -0.114. For the same molecule, in assay [2], the SARS-CoV-2 infection rate was 102% (inactive).

`Cc1cc(C)c(S(=O)(=O)Nc2cccc(C(F)(F)F)c2)c(C)c1` (10 µM): the morphology score in assay [1] is 0.152. The SARS-CoV-2 infection rate in assay [2] is 108% (inactive).

Turning to `OC1=c2ccccc2=C(NC2CCCCC2)/C1=C\c1ccccc1` (0.833333 µM), the morphology score in assay [1] is 0.213. The SARS-CoV-2 infection rate in assay [2] is 85.5% (inactive).

`CC(CNC1CCCCC1)OC(=O)c1ccccc1` (stereo unspecified) [hexylcaine] (10 µM) came in with a morphology score in assay [1] of -0.0327. In addition, the SARS-CoV-2 infection rate in assay [2] is 112% (inactive).

In turn, `Nc1ncnc2c1ncn2[C@@H]1O[C@H](CO)[C@@H](O)[C@H]1O` [adenosine] (10 µM) had a morphology score in assay [1] of 0.0109. In addition, the SARS-CoV-2 infection rate in assay [2] is 109% (inactive).

In assay [1], `COc1cc(-c2cc(-c3cccc(O)c3)cnc2N)cc(OC)c1OC` (10 µM) yielded a morphology score of 0.51. For the same molecule, in assay [2], the SARS-CoV-2 infection rate was 95% (inactive).

In assay [1], `CCOC(=O)[C@H]1O[C@@H]1C(=O)N[C@@H](CC(C)C)C(=O)NCCC(C)C` [aloxistatin] (10 µM) showed a morphology score of 0.331. Also, in assay [2], the SARS-CoV-2 infection rate is 90% (inactive).

Molecule `Cc1cc(-c2nc3cc(F)ccc3s2)ccc1NC(=O)[C@@H](N)CCCCN` [phortress] (10 µM) returned a morphology score in assay [1] of -0.32. Also, the SARS-CoV-2 infection rate in assay [2] is 120% (inactive).

Take `CCOC(=O)c1ncn2c1CN(C)C(=O)c1cc(N=[N+]=[N-])ccc1-2` (10 µM): in assay [1], the morphology score came to 0.00535. Further, the SARS-CoV-2 infection rate in assay [2] is 110% (inactive).

In turn, `OCCCNc1cc(-c2ccnc(Nc3cccc(Cl)c3)n2)ccn1` (10 µM) came in with a morphology score in assay [1] of -0.158. For the same molecule, the SARS-CoV-2 infection rate in assay [2] is 98% (inactive).

Take `C[C@]12Cc3c[nH]nc3C[C@@H]1CC[C@@H]1[C@@H]2CC[C@@]2(C)[C@H]1CC[C@]2(C)O` [stanozolol] (10 µM): in assay [1], the morphology score was -0.305. In assay [2], the SARS-CoV-2 infection rate was 110% (inactive).

On to `CC1(C)CCC(C)(C)c2cc(C3(c4ccc(C(=O)O)cc4)OCCO3)ccc21` (10 µM), for which the morphology score in assay [1] was -0.00895. Also, in assay [2], the SARS-CoV-2 infection rate is 110% (inactive).

`O=C(Nc1cccnn1)N1CCC(=Cc2cccc(Oc3ccc(C(F)(F)F)cn3)c2)CC1` (10 µM) came in with a morphology score in assay [1] of 0.00817. For the same molecule, the SARS-CoV-2 infection rate in assay [2] was 104% (inactive).

`CN1CC[C@@H](NC(=O)Nc2ccc(C#N)cc2)C[C@@H]1c1nc2ccccc2[nH]1` [glasdegib] (10 µM) gave a morphology score in assay [1] of 0.066. Moreover, in assay [2], the SARS-CoV-2 infection rate is 100% (inactive).

`CCNC(=O)CC[C@H](N)C(=O)O` [L-theanine] (10 µM) came in with a morphology score in assay [1] of 0.0421. The SARS-CoV-2 infection rate in assay [2] was 102% (inactive).

The molecule `COc1cccc(-c2cc(F)ccc2[C@H]2Cc3nc(N)nc(C)c3C(=O)N2)n1` (0.833333 µM) returned a morphology score in assay [1] of 0.125. Also, the SARS-CoV-2 infection rate in assay [2] was 99% (inactive).

Molecule `Cc1cc(Cn2nnc3c(-c4ccco4)nc(N)nc32)ccc1N` [vipadenant] (10 µM) returned a morphology score in assay [1] of 0.0562. For the same molecule, in assay [2], the SARS-CoV-2 infection rate was 110% (inactive).

For the molecule `O=c1ccc2ccc(OCCCCN3CCN(c4cccc5sccc45)CC3)cc2[nH]1` [brexpiprazole] (10 µM), the morphology score in assay [1] turned out to be 0.0142. Besides, the SARS-CoV-2 infection rate in assay [2] is 98.5% (inactive).

For `COC(=O)N[C@H](C(=O)N1CCC[C@H]1c1nc(-c2ccc3c(c2)O[C@@H](c2ccccc2)n2c-3cc3cc(-c4c[nH]c([C@@H]5CCCN5C(=O)[C@@H](NC(=O)OC)C(C)C)n4)ccc32)c[nH]1)C(C)C` [elbasvir] (10 µM), the morphology score in assay [1] was -0.17. The SARS-CoV-2 infection rate in assay [2] is 120% (inactive).
